The text below walks through data of PubChem BioAssay AID463173 (ICCB-Longwood Screening Facility, Harvard Medical School, 2010).

Each structure is given as a SMILES string. Among all 52,000 compounds or so, about 4,300 (8.3%) were called active. No stated cut-off is given here; in the data, active means survival mostly below about 52% (no sharp cut-off); inactive means mostly above about 56%. The list comes from a sample in which actives are over-represented; it also holds similar structures and randomly drawn compounds.

The subject of this assay is DeltatarO mutant. Description: growth inhibition of S. aureus wild type versus tarO mutant, primary screen, teichoic acid synthesis inhibitors, RN4220, OD600 (AID 463173). Conditions: OD600, 18 h, active compounds read low, screened at 18.75 µg/mL (by protocol).
Take `CC(=O)c1ccc(S(=O)(=O)Nc2cccc(-c3ccc(N4CCCC4)nn3)c2)cc1`: the survival is 89% (inactive).
As for `COc1ccc(Cl)cc1NC(=O)c1c(NCc2ccc(C)o2)sc2c1CCCC2`, the survival was 74% (inactive).
The same measure for `O=C(CN1CCSc2ccccc21)N1CCCCC1`: 78% (inactive); for `CC(=O)N1CCCc2cc(S(=O)(=O)N3CCC(C(=O)Nc4cccc(Cl)c4C)CC3)ccc21`: 74% (inactive); for `COc1ccc(/C=C/c2nc(C#N)c(N3CCCCC3)o2)cc1OC`: 76% (inactive).
The same measure for `O=C(Nc1nnc(S(=O)(=O)N2CCCCCC2)s1)c1ccc(Cl)cc1`: 62% (inactive); for `COc1ccc(N2CCN(C(=O)Cc3noc4ccc(C)cc34)CC2)cc1`: 42% (active); for `CCc1cccc(NC(=O)Cn2c(=O)n(-c3ccccc3C)c(=O)c3c2c2cc(C)ccc2n3C)c1`: 85% (inactive).
The same measure for `O=C(Cc1cccs1)NC1CC(=O)N(c2ccccc2)C1` (centres undefined): 88% (inactive); for `CCc1ccc2ncc3c(-c4ccccc4)nn(-c4ccccc4)c3c2c1`: 5% (active).
As to `COc1ccc(-c2nc3nc(C)cc(Nc4cccc(C(F)(F)F)c4)n3n2)cc1`, the survival was 63% (inactive).
The same measure for `Cc1nc(S(=O)(=O)N2CCN(c3ccccc3F)CC2)cn1C`: 117% (inactive); for `Cc1cccc(NC(c2cccc(Cl)c2)c2ccc3cccnc3c2O)n1` (centres undefined): 2% (active).
The value for `CCn1c(=O)cc(SCC(=O)NCCc2ccc(Cl)cc2)c2ccccc21` was 76% (inactive); that for `O=C(Nc1sc2c(c1C(=O)NCC1CCCO1)CCC2)c1cc(=O)c2ccccc2o1` (centres undefined) was 66% (inactive); that for `O=C(Cn1ncc2c(Cl)cccc21)NCc1cccc(Cl)c1` was 110% (inactive).
The same measure for `CCN1CCN(CCC(=O)Nc2ccc(OC)cc2)CC1`: 97% (inactive); for `Cc1ccc(N2C(=O)CSC23C(=O)N(CC(=O)NCCc2ccccc2)c2ccccc23)cc1C` (centres undefined): 95% (inactive); for `O=C(Nc1nnc(S(=O)(=O)N2CCCc3ccccc32)s1)c1cccc(Cl)c1`: 3% (active).
As for `COc1ccc(Cn2ccc3nc(C)c(C(=O)Nc4ccc(F)cc4)cc3c2=O)cc1`, the survival is 20% (active).
For `CCOc1ccc(C(=O)Nc2c(C(=O)c3ccccc3)oc3ccccc23)cc1`, the survival is 72% (inactive).
For `CN(C)c1ccc(C(CNS(=O)(=O)c2ccc(Cl)cc2)N2CCOCC2)cc1` (centres undefined), the survival is 37% (active).
For `Cc1ccccc1C(=O)Nc1cccc(-c2nc3cccnc3s2)c1`, the survival was 81% (inactive).
Take `Cc1ccc(-c2nc(CS(=O)CC(=O)N3CCN(c4cccc(Cl)c4)CC3)c(C)o2)cc1` (centres undefined): the survival was 46% (inactive).
`CSc1cccc(NS(=O)(=O)c2ccc3[nH]cc(C(=O)N4CCCCCC4)c(=O)c3c2)c1`: the survival was 82% (inactive).
Consider `O=C(CSc1oc(-c2ccccc2)nc1S(=O)(=O)c1ccccc1)c1ccccc1`, for which the survival is 148% (inactive).
With `Cc1cc(C)nc(Sc2ccccc2)n1`, the survival is 76% (inactive).
The value for `CN(Cc1ccccc1)S(=O)(=O)c1ccc(F)c(C(=O)Nc2cc(Cl)cc(Cl)c2)c1` was 87% (inactive).
The same measure for `COc1ccc(N2CCN(CCCNC(=O)c3c(C)nn(-c4ccc(F)cc4)c3-n3cccc3)CC2)cc1`: 71% (inactive); for `Cc1ccccc1OCc1ccc(-c2nc(C#N)c(NCCCN(C)C)o2)o1`: 59% (inactive); for `COc1ccccc1-c1cc(C(=O)Nc2cc(Cl)ccc2O)no1`: 52% (inactive).
Regarding `CCCc1nn2c(=O)cc(COC(=O)c3ccc(NC(=O)c4cccs4)cc3)nc2s1`, the survival was 69% (inactive).
The same measure for `Cc1cccc(OCC(=O)Nc2nnc(S(=O)(=O)N3CCc4ccccc43)s2)c1`: 16% (active); for `O=C(NCc1ccco1)C1C2C3CCC(C3)C12` (centres undefined): 77% (inactive); for `COCCn1c(=NC(=O)c2ccc3c(c2)OCCO3)sc2cc(NC(C)=O)ccc21`: 94% (inactive).
The same measure for `COc1cccc(C(=O)NCC(c2ccc(N(C)C)cc2)N2CCCC2)c1OC` (centres undefined): 94% (inactive); for `O=C(CSc1nc(-c2ccccc2F)nc2cc(=O)[nH]n12)Nc1cccc(C(F)(F)F)c1`: 69% (inactive).
The same measure for `Cc1ccc(CNC(=O)C(C)n2nc(C)n3c(cc4sccc43)c2=O)cc1` (centres undefined): 111% (inactive); for `CC(C)CNC(=O)C1CCN(S(=O)(=O)c2ccc(-n3cnnn3)cc2)CC1`: 86% (inactive); for `CCCCN(CC)CCNC(=O)c1c(C)oc2ncnc(N3CCOCC3)c12`: 87% (inactive).
Turning to `O=C(O)CCc1ccc(-c2ccc(F)cc2)n1CCC(=O)O`, the survival was 103% (inactive).
For the compound `COc1ccc(C(=O)NCC(c2ccc3c(c2)OCO3)N2CCN(C)CC2)cc1` (centres undefined), the survival is 47% (active).
The value for `CCc1ccc(NC(=O)Cn2c(=O)n(-c3cc(OC)c(OC)c(OC)c3)c(=O)c3ccccc32)cc1` was 72% (inactive).
Take `CSc1ccc(CCNC(=O)c2csc3c2CCCCC3)cc1`: the survival is 63% (inactive).
The same measure for `COc1ccc(CNC(=O)c2cc3c(=O)n(Cc4cccnc4)ccc3nc2C)cc1`: 37% (active).
The value for `Cc1ccc(NC(=O)c2c(C)oc3nc(C)nc(N4CCCC4)c23)c(C)c1` was 70% (inactive).
As for `Cc1ccc(-c2ccc(=O)n(CC(=O)NCCc3ccc(Cl)cc3)n2)cc1`, the survival was 69% (inactive).
The value for `CCOc1ccc(CC(=O)Nc2c(C(=O)c3ccccc3)oc3ccc(Cl)cc23)cc1OCC` was 48% (inactive); that for `O=C(CSc1nc2ccccc2nc1Cc1ccccc1)Nc1ccc2c(c1)OCO2` was 75% (inactive).
The same measure for `COc1cccc2cc(-c3nc(Nc4cccc(C)c4)sc3C)c(=O)oc12`: 98% (inactive); for `Cc1ccc(NC(=O)COc2ccc(-c3nn(C)c(=O)c4ccccc34)cc2)c(C)c1`: 73% (inactive).
In the case of `CN(C)c1ccc(-n2c(CCC(=O)O)ccc2-c2ccccc2)cc1`, the survival is 60% (inactive).
The same measure for `CCCCn1c(=NC(=O)c2c(-c3c(F)cccc3Cl)noc2C)c(C(=O)OCC)cc2c(=O)n3ccccc3nc21`: 170% (inactive).
The same measure for `Cc1ccc(C(=O)NC2(C(F)(F)F)C(=O)Nc3c2c(=O)[nH]c(=O)n3CCc2ccccc2)cc1` (centres undefined): 74% (inactive).
For the compound `Cc1cccc(Cc2c(C)nc3nc(SCC(=O)NC4CCCCC4)nn3c2C)c1`, the survival was 40% (active).
The value for `O=C(NC1CCCC1)c1ccc2c(=O)n(Cc3ccccc3)c(SCc3cccc([N+](=O)[O-])c3)nc2c1` was 106% (inactive).
The value for `CCN(c1cccc(C)c1)S(=O)(=O)c1ccc2[nH]cc(C(=O)NCCCOC)c(=O)c2c1` was 67% (inactive); that for `COc1ccc(NC(=O)Cc2noc3ccc(C)cc23)cc1Cl` was 56% (active); that for `CCCC12CN3CC(CCC)(CN(C1)C3c1ccc(OC(C)C)cc1)C2=O` (centres undefined) was 21% (active).
The same measure for `COc1ccc(Cn2c(SCc3ccc(C(=O)NC4CCCC4)cc3)nc3cccnc32)cc1`: 69% (inactive); for `O=C(COc1ccc2oc3c(c2c1)CCCC3)Nc1cccc(Br)c1`: 27% (active).
For the compound `COc1ccc(C2=C(C(C)=O)Sc3nnc(-c4ccccc4)n3N2C(C)=O)cc1`, the survival is 87% (inactive).
The value for `CC(=O)Nc1ccccc1N1CCCCC1` was 100% (inactive); that for `Cc1cccc(C)c1NC(=O)CN(C)S(=O)(=O)c1ccc2c(c1)n(C)c(=O)c(=O)n2C` was 89% (inactive).
The value for `CCCOc1ccc(CC2C(=O)Nc3ccc(Br)cc32)cc1` (centres undefined) was 0% (active); that for `CCN(CC)c1ccc(NC(=O)c2cnn(-c3ccccc3)c2-n2cccc2)c(C)c1` was 115% (inactive); that for `O=c1c2oc3ccccc3c2n(Cc2ccccc2)c(=O)n1Cc1ccco1` was 95% (inactive).
The same measure for `Cc1ccccc1Nc1c(-c2cccnc2)nc2ccc(Cl)cn12`: 92% (inactive); for `COc1cc(C(=O)NCCSc2c(-c3ccccc3)[nH]c3ccccc23)cc(OC)c1OC`: 68% (inactive); for `O=C(Nc1cccnc1)c1cc(-c2cccc(Cl)c2)on1`: 115% (inactive).
`O=C(CN1C(=O)COc2ccc(S(=O)(=O)N3CCOCC3)cc21)N1CCN(c2ccc(Cl)cc2)CC1`: the survival was 92% (inactive).
The value for `CN(C)c1ccc(CN(CC2CCCO2)C(=O)COc2ccc(Cl)cc2)cc1` (centres undefined) was 59% (inactive); that for `Cn1c(=O)c2c(nc(SCC(=O)Nc3ccc(F)cc3)n2Cc2ccccc2)n(C)c1=O` was 89% (inactive).
Regarding `Cn1nc(C(=O)N2CCN(c3cccc(Cl)c3)CC2)c2c1-c1ccccc1S(=O)(=O)C2`, the survival was 37% (active).
The same measure for `CCN1CCN(C(c2ccccc2Cl)c2sc3nc(-c4ccco4)nn3c2O)CC1` (centres undefined): 92% (inactive).
The value for `COc1cc2c(C(=O)N3CCN(c4ccc(C)cc4)C(C)C3)cn(CC(C)C)c(=O)c2cc1OC` (centres undefined) was 47% (inactive); that for `CCCCN(C)CCNC(=O)c1cc(-c2ccc(Cl)s2)nc2ccccc12` was 62% (inactive); that for `CCN(CC)c1ccc(NC(=O)CCc2c(C)nc3ncnn3c2C)c(C)c1` was 115% (inactive).
The same measure for `CCn1cc(S(=O)(=O)c2cc(C)cc(C)c2)c(=O)c2cc(F)c(N3CCCCC3)cc21`: 86% (inactive).
Turning to `CCOc1ccc(NC(=O)CCS(=O)(=O)c2cccc3nonc23)cc1`, the survival is 78% (inactive).
In the case of `CCOC(=O)c1c(C)[nH]c(C)c1S(=O)(=O)N1CCCC(C(=O)N2CCN(c3ccccc3F)CC2)C1` (centres undefined), the survival is 84% (inactive).
The value for `CCN(CC)C(=O)C1CCN(c2nnc(C)c3c(C)n(-c4ccc(Cl)cc4)nc23)CC1` was 95% (inactive).
The value for `COC(=O)c1sccc1S(=O)(=O)N(CC(=O)Nc1cccc(C)c1C)c1ccc(C)c(C)c1` was 89% (inactive).
The same measure for `CCOC(=O)c1cc2c(=O)n3ccccc3nc2n(CC2CCCO2)c1=NC(=O)c1ccccc1OCC` (centres undefined): 51% (inactive); for `Cc1ccc(S(=O)(=O)Nc2ccc3nc(-c4ccc(F)cc4)oc3c2)cc1`: 11% (active).
Turning to `COc1ccc(C(=O)N2CC(=O)Nc3ccc(F)cc3C2c2ccc(F)cc2)c(OC)c1` (centres undefined), the survival is 58% (inactive).
The same measure for `O=C(CSc1nc2c([nH]c3ccccc32)c(=O)n1-c1ccccc1F)Nc1cccc(C(F)(F)F)c1`: 74% (inactive).
The same measure for `Cc1ccccc1NC(=O)CSCn1nnc2c(=O)[nH]c(Cc3ccc(F)cc3)nc21`: 55% (inactive); for `Cc1cc(Cl)ccc1OCC(=O)N1CCC(c2nc3ccccc3s2)CC1`: 21% (active).
